The record followed here is PubChem BioAssay (EPA / NIEHS).

Each structure is given as a SMILES string. Several values for one entry are separate records, joined by “and”; a condition that tells them apart may be missing. Equal entries are not always repeated. Inconclusive results are not listed. Activity calls are given as the source filed them. The calls were made as follows: active = hit-call score of the fitted dose curve at least 0.9, where 1 is the maximum; inconclusive = response in the unintended direction; inactive = score below 0.9.

The nature of the experiment: CCTE_Shafer_MEA_dev_active_electrodes_number: CCTE's Neural Network Formation Assay for Number of Active Electrodes, Shafer Lab (AID 2284040).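 As to AC50: potency for loss of active electrodes versus DMSO so lower counts are hits.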 The protocol: CCTE_Shafer_MEA_dev assay is conducted using Axion Biosystems 48 well microelectrode array (MEA) plates and Maestro recording system. Each well of the MEA plate contains a grid of 16 microelectrodes embedded in the culture surface. Electrically active cells, such as neurons, can be cultured over the electrodes, and electrical activity in these cells can be recorded extracellularly. The spontaneous firing of neurons is captured from each electrode on a microsecond timescale providing both temporally and spatially precise data. […] The CCTE_Shafer_MEA_dev assay uses primary cultures of rat cortical neurons. Recordings are made on days post-plating 5, 7, 9 and 12. As these cultures mature over time, neural networks develop functional activity and form cohesive networks in which electrical activity can be highly coordinated. CCTE_Shafer_MEA_dev_active_electrodes_number is 1 of 19 assay components of the CCTE_Shafer_MEA_dev assay. It measures the number of electrodes in a well with a mean firing rate of at least 5 spikes (action potential firings) per minute during a recording in a microelectrode array (MEA) using Axion Biosystems Maestro 768 channel amplifier with the AxIS adaptive spike detector. To collapse across multiple recordings made on days post-plating 5, 7, 9 and 12, the trapezoidal area-under-the-curve of the component is calculated.Data from the assay component CCTE_Shafer_MEA_dev_active_electrodes_number was analyzed into 1 assay endpoint. This assay endpoint, CCTE_Shafer_MEA_dev_active_electrodes_number, was analyzed in the negative analysis fitting direction relative to DMSO as the negative control and baseline of activity. Using a type of functional reporter, gain or loss-of-signal activity can be used to understand electrical activity.
On the day prior to culture, each well was coated thoroughly with 150 uL of 0.05% polyethyleneimine (PEI, Sigma Cat P3143) in 50 mM HEPES (Sigma Cat H7523) at a pH of 8. The plate was incubated at 37C for one hour. PEI was rinsed out with 500 uL of sterile water three times. Plates were stored at 4C until the day of culture. This culture was plated at a seeding density of 1.5 x 10^5 cells/well on a 48-well MEA plate, prepared as described above. Cells were administered via a 25 uL media/laminin ([…]; Sigma Cat L2020-1MG) drop directly onto the microelectrode array, as adding the cells with the laminin results in better attachment than pre-coating with laminin. After 2 hours, an additional 475 uL of cortical media was added and the cells returned to the incubator. Exposure starts at day 0 of plating and is continued over twelve days of network development until the experiment is terminated. Cells are fed with fresh medium on DIV 5 and 9, following the recordings on those days. The entire volume of media in the well is exchanged and any vehicle or compound treatment is renewed. Complete details are found in OP-NHEERL/ISTD/SBB/TJS/2015-03-r0 (available on request, email shafer.tim@epa.gov). Measurement of the electrical activity is non-invasive, and recordings can be made from the same plate over multiple different days of the culture. In cortical neurons, this allows for the measurement of extracellular action potentials over the period during which networks form in the MEA plate.
For the compound `CC1(C)S[C@@H]2[C@H](NC(=O)[C@H](N)c3ccccc3)C(=O)N2[C@H]1C(=O)O`, the compound was classed as inactive.

On to `CN(C)C(=O)C(CCN1CCC(O)(c2ccc(Cl)cc2)CC1)(c1ccccc1)c1ccccc1`, for which the AC50 (in general, the midpoint of the concentration-response curve, whichever way the signal moves) is 385 nM (active) and 196 nM (active) and 1.21 µM (active). In the case of `CC[C@H](C)C(=O)O[C@H]1CCC=C2C=C[C@H](C)[C@H](CC[C@@H]3C[C@@H](O)CC(=O)O3)[C@H]21`, the AC50 is 1.15 µM (active) and 875 nM (active). In the case of `c1ccc2cc3c4ccccc4c4ccccc4c3cc2c1`, the outcome was inactive.

With `c1cc2ccc3ccc4ccc5cccc6c(c1)c2c3c4c56`, the compound was called inactive. Regarding `CC(C)(C)NCC(O)c1cc(O)cc(O)c1` (centres undefined), the result was inactive. On the same count and under the same terms, the value for `CN(C)CCC(c1ccc(Cl)cc1)c1ccccn1` (centres undefined) was “inactive”.

On to `[Cl-].[Cl-].[NH2-].[NH2-].[Pt+4]`, for which the half-maximal activity concentration (AC50) is 10.4 µM (active). The same measure, in the same setting: then `COc1ccc2cc3[n+](cc2c1OC)CCc1cc2c(cc1-3)OCO2`, with 0.161 µM (active).

With `CC1(C)S[C@@H]2[C@H](NC(=O)[C@H](N)c3ccc(O)cc3)C(=O)N2[C@H]1C(=O)O`, the result was inactive.

Take `Cc1c(O)cccc1C(=O)N[C@@H](CSc1ccccc1)[C@H](O)CN1C[C@H]2CCCC[C@H]2C[C@H]1C(=O)NC(C)(C)C`: the AC50 is 0.953 µM (active). In the case of `CNCCC(Oc1ccc(C(F)(F)F)cc1)c1ccccc1` (centres undefined), the AC50 was 2.55 µM (active). As to `NC(N)=Nc1nc(CSCCC(N)=NS(N)(=O)=O)cs1`, the result was inactive.

As to `C[C@@H]1C[C@H]2[C@@H]3CCC4=CC(=O)C=C[C@]4(C)[C@@]3(F)[C@@H](O)C[C@]2(C)[C@@]1(O)C(=O)CO`, the call was inactive.
